# Screen size: about 48,000 compounds; about 13,000 (27%) showed an effect of 50% or more. This is one part of the list.
# Tested on: Wolbachia pipientis
# Experiment: Anti-Wolbachia Cell-Based Screen
# Type: functional
# Parameters: scale not given: in the data most compounds retested in dose-response had high values
# Details: 5 µM
row,SMILES,Percent Effect
1,CN1C[C@@H](C(=O)NC(C)(C)C)[C@@]2(COc3ccc(F)cc3C2=O)C1,107.1%
2,CC(=O)N1CCC2(C1)c1ccccc1S(=O)(=O)N2Cc1ccccc1 (stereo unspecified),103.8%
3,CCCc1nc(C(=O)NC(COC)c2ccnn2C)cs1 (stereo unspecified),113.9%
4,Cc1c(CN2CCCC(C(=O)CCc3ccccc3)C2)cc(C#N)n1C (stereo unspecified),16.56%
5,CC(=O)NCC(=O)N1Cc2cc(C#N)ccc2C1c1cnco1 (stereo unspecified),-4.617%
6,COc1cccc(CN2CCCC2c2cncc(Nc3nncs3)n2)c1 (stereo unspecified),147.7%
7,Cc1cc(C(F)(F)F)nn1CCCNC(=O)C1CCCO1 (stereo unspecified),89.22%
8,CN(C1CCc2ccccc2C1)S(C)(=O)=O (stereo unspecified),-5.064%
9,c1ccc(CN2CCC(NCCSc3cnn[nH]3)CC2)cc1,-22.28%
10,CO[C@H]1C[C@@H]2CN(C(=O)c3cccc4c3OCCO4)C[C@@H]2C1,78.24%
11,CC(C)(C)NC(=O)C1CCCCN1Cc1nccn1CC(F)(F)F (stereo unspecified),-2.197%
12,COCCN1CCC2(CC1)CN(CCn1cccn1)C(=O)CO2.O=C(O)C(F)(F)F,-17.67%
13,CCc1ccc(NC(=O)N2C[C@H]3C[C@H](C(=O)NC)[C@@H](C2)O3)cc1,-8.923%
14,CCCN(CCc1cccc(F)c1)c1ccc2nnnn2n1,9.519%
15,NC(=O)Cn1cc(NC(=O)NCCN2CCc3ccccc3C2)cn1,93.55%
16,CCCn1ncc(CN(Cc2ccsc2)Cc2ccco2)c1C,-9.54%

row,SMILES,Percent Effect
1,Cc1nn(C)c(C)c1CN1CCCC(c2ccc(C(=O)O)cc2)C1 (stereo unspecified),16.04%
2,Cn1ccnc1CCNS(=O)(=O)c1cccnc1,3.045%
3,CCc1ncncc1C(=O)NC1CCc2nc(C)cn2C1 (stereo unspecified),106.8%
4,Cc1nccn1-c1ccc(CNS(=O)(=O)N2CCC(C)CC2)cn1,2.013%
5,N#Cc1cccc(S(=O)(=O)NC(=O)COCC(F)(F)F)c1,-9.311%
6,COc1ncccc1-c1nc(-c2ccccn2)nn1C1CCN(C)CC1,-6.109%
7,CCN(CC)CCCNc1nccc(-c2cn(C)nc2C)n1,-2.773%
8,c1ccc(CO[C@H]2CN(c3ncccn3)C[C@@]23CCCO3)cc1,124.5%
9,NCCC1CN(Cc2cnc3c(-c4ccccc4)cnn3c2)CCO1 (stereo unspecified),4.404%
10,Cc1ccc(S(=O)(=O)N2C[C@@H]3C[C@@H](NC(=O)C(C)(C)C)[C@@H]3C2)cc1,-7.611%
11,CN(C)c1nc(NCc2cccnc2N)ncc1F,20.84%
12,CCn1cc(C(=O)NCc2csc(Br)c2)cn1,-5.042%
13,CCn1c(CN2CCCC2)nnc1C1CCN(Cc2cccnc2)CC1,-3.145%
14,CN(C)C(=O)CN1CCC2(C1)CN(CC1CCOC1)C2.O=C(O)C(F)(F)F.O=C(O)C(F)(F)F (stereo unspecified),-5.986%
15,Cn1c(CN2CCN(c3cccnc3)CC2)cc2ccccc21,39.54%

# — ChEMBL document CHEMBL3988442, “University of Dundee, Small-Polar-MMV Screening Library” (2021)
